Assay [1] addresses 5'-AMP-activated protein kinase catalytic subunit alpha-2 (Homo sapiens) (UniProt P54646). Conditions: at 1 µM.
Assay [2] concerns the target T1, NUAK family SNF1-like kinase 1 (Homo sapiens) (UniProt O60285).
T1 sequence (whole entry): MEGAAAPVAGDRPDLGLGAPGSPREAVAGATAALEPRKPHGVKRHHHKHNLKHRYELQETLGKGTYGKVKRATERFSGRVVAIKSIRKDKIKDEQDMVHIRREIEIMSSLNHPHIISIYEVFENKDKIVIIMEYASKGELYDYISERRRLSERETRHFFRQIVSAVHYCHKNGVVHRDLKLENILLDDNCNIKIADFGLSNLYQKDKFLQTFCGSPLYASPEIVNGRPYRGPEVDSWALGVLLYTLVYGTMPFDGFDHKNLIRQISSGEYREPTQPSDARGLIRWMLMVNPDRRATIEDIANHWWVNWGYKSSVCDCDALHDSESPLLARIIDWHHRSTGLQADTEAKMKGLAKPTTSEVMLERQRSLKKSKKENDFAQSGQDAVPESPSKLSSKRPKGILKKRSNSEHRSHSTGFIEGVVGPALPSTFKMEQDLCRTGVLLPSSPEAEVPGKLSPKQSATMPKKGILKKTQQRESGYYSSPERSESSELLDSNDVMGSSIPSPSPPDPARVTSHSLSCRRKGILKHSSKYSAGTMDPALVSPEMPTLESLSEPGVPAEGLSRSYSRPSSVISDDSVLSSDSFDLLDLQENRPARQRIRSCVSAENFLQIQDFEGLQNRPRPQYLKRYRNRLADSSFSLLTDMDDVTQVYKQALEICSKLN
As to conditions: at 0.1 µM.

In assay [3] the target is T1, NUAK family SNF1-like kinase 1 (Homo sapiens). As to conditions: at 1 µM.
For assay [4], the target named is T2, Serine/threonine-protein kinase BRSK1 (Homo sapiens) (UniProt Q8TDC3).
T2 sequence (whole entry): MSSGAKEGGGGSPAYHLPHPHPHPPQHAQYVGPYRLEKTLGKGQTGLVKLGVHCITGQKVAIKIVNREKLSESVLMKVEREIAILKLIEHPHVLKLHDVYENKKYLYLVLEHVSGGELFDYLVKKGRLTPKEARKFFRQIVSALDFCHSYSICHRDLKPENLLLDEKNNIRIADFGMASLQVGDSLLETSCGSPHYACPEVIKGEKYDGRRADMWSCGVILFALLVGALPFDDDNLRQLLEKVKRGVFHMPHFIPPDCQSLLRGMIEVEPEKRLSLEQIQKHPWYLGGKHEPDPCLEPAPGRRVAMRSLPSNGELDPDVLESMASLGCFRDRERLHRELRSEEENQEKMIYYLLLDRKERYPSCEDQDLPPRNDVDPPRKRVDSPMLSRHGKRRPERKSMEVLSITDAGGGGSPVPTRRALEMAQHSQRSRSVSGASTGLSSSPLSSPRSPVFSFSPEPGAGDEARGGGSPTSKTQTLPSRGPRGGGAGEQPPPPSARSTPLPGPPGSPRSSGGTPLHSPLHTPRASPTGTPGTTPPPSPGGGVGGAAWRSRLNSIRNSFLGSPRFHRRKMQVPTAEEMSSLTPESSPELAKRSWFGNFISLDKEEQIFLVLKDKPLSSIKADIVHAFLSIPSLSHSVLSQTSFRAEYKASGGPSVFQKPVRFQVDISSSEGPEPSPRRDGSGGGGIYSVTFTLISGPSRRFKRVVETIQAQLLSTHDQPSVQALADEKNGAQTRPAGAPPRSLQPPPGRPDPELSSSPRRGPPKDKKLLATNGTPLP
Conditions: at 0.1 µM.

The target in assay [5] is T2, Serine/threonine-protein kinase BRSK1 (Homo sapiens). Conditions: at 1 µM.
For assay [6], the target named is T3, Serine/threonine-protein kinase BRSK2 (Homo sapiens) (UniProt Q8IWQ3).
T3 sequence (whole entry): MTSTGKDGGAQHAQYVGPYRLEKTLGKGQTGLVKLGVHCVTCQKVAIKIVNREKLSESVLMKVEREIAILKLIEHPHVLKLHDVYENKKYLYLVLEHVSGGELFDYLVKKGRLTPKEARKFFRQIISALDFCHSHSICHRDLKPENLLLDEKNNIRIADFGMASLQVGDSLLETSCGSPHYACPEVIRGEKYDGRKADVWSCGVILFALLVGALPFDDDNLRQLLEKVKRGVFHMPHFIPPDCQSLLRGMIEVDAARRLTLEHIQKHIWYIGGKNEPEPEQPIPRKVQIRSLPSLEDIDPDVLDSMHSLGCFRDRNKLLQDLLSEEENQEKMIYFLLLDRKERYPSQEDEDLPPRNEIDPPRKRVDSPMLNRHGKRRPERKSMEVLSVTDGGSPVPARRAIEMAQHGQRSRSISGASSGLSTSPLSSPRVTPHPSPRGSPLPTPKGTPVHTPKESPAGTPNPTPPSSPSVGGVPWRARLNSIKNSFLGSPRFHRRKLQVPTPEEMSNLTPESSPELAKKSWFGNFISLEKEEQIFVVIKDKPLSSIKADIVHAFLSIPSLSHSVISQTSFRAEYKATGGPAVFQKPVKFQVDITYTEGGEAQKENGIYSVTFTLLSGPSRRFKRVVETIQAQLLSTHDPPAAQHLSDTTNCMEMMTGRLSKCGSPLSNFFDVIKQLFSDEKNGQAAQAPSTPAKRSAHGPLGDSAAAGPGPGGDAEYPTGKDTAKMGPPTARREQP
As to conditions: at 0.1 µM.

Assay [7] concerns the target T3, Serine/threonine-protein kinase BRSK2 (Homo sapiens). As to conditions: at 1 µM.
For assay [8], the target named is Calcium/calmodulin-dependent protein kinase type 1D (Homo sapiens) (UniProt Q8IU85). As to conditions: at 0.1 µM.
Calcium/calmodulin-dependent protein kinase type 1D (Homo sapiens), sequence (Q8IU85 whole entry, looked up): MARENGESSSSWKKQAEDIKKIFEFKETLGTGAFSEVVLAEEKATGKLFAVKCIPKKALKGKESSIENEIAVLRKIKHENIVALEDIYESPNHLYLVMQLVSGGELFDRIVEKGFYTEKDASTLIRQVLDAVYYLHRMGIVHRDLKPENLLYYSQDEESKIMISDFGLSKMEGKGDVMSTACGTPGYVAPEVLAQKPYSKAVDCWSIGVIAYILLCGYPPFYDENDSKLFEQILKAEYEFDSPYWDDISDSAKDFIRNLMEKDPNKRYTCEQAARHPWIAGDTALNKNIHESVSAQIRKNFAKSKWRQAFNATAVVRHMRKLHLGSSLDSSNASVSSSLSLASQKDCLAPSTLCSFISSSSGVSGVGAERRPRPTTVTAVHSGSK
The target is the same in assay [9]. Conditions: at 1 µM.
In assay [10] the target is Calcium/calmodulin-dependent protein kinase type II subunit alpha (Homo sapiens) (UniProt Q9UQM7). As to conditions: at 0.1 µM.
Calcium/calmodulin-dependent protein kinase type II subunit alpha (Homo sapiens), sequence (Q9UQM7 whole entry): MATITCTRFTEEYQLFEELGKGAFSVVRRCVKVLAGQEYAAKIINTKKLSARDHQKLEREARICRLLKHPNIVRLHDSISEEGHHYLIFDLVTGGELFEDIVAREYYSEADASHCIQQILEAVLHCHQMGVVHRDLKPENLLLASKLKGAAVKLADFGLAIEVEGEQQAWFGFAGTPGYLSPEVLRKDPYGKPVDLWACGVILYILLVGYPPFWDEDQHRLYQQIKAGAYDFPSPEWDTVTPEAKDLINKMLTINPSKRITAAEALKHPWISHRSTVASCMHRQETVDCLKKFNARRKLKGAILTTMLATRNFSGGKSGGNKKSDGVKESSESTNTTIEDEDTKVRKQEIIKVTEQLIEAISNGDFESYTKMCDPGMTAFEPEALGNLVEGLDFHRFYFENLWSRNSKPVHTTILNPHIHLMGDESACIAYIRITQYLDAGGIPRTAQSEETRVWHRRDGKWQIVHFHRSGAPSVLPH
For assay [11] the target is unchanged. As to conditions: at 1 µM.
Assay [12] addresses Calcium/calmodulin-dependent protein kinase type II subunit delta (Homo sapiens) (UniProt Q13557). Conditions: at 0.1 µM.
Assay [13] has the same target. As to conditions: at 1 µM.
Assay [14] concerns the target T4, Calcium/calmodulin-dependent protein kinase type IV (Homo sapiens) (UniProt Q16566).
T4 sequence (whole entry): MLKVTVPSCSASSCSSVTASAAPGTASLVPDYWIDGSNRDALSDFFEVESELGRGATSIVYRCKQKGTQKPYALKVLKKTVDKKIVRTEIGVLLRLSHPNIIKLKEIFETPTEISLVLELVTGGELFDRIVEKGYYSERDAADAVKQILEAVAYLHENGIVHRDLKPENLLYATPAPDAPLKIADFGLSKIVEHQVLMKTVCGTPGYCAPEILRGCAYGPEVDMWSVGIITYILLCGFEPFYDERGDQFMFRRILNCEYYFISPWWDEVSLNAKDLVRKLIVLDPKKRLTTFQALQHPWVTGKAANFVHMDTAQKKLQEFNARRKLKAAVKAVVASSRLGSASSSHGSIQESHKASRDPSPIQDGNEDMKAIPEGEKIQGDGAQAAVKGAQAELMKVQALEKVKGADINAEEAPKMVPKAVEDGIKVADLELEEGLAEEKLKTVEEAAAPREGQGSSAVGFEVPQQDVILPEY
As to conditions: at 0.1 µM.

In assay [15] the target is T4, Calcium/calmodulin-dependent protein kinase type IV (Homo sapiens). Conditions: at 1 µM.
For assay [16], the target named is T5, Serine/threonine-protein kinase Chk1 (Homo sapiens) (UniProt O14757).
T5 sequence (whole entry): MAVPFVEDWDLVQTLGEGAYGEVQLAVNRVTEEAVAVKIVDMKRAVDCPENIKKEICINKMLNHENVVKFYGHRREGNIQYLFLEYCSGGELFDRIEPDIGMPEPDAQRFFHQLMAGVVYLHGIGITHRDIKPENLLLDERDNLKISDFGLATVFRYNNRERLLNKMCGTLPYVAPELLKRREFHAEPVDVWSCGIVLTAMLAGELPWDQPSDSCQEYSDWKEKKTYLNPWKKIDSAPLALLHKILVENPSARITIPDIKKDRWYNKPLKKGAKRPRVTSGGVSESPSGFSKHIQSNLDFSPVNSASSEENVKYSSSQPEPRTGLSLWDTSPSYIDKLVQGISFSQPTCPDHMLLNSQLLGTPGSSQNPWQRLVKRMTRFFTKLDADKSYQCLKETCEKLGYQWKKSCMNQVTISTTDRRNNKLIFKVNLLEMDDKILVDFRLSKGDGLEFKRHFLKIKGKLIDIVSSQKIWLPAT
As to conditions: at 0.1 µM.

Assay [17] concerns the target T5, Serine/threonine-protein kinase Chk1 (Homo sapiens). Conditions: at 1 µM.
Assay [18] deals with Serine/threonine-protein kinase Chk2 (Homo sapiens) (UniProt O96017). As to conditions: at 0.1 µM.
Serine/threonine-protein kinase Chk2 (Homo sapiens), sequence (O96017 whole entry): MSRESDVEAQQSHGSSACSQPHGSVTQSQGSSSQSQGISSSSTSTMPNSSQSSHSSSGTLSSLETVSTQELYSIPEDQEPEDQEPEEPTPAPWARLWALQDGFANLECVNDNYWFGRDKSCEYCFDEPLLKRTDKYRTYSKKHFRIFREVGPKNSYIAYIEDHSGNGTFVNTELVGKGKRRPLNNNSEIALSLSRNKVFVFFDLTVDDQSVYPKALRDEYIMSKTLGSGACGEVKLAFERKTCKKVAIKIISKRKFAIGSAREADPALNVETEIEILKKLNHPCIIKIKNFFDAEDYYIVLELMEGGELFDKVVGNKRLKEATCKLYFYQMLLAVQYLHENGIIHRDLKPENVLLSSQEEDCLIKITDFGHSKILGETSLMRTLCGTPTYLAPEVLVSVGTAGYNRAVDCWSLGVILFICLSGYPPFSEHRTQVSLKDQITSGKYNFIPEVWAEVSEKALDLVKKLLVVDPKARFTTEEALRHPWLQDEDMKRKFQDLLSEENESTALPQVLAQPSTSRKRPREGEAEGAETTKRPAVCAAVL
Assay [19] has the same target. Conditions: at 1 µM.
The target in assay [20] is Death-associated protein kinase 1 (Homo sapiens) (UniProt P53355). Conditions: at 0.1 µM.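 Also: reported figure is the mean inhibition of DAPK1.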
Death-associated protein kinase 1 (Homo sapiens), sequence (P53355 whole entry, looked up): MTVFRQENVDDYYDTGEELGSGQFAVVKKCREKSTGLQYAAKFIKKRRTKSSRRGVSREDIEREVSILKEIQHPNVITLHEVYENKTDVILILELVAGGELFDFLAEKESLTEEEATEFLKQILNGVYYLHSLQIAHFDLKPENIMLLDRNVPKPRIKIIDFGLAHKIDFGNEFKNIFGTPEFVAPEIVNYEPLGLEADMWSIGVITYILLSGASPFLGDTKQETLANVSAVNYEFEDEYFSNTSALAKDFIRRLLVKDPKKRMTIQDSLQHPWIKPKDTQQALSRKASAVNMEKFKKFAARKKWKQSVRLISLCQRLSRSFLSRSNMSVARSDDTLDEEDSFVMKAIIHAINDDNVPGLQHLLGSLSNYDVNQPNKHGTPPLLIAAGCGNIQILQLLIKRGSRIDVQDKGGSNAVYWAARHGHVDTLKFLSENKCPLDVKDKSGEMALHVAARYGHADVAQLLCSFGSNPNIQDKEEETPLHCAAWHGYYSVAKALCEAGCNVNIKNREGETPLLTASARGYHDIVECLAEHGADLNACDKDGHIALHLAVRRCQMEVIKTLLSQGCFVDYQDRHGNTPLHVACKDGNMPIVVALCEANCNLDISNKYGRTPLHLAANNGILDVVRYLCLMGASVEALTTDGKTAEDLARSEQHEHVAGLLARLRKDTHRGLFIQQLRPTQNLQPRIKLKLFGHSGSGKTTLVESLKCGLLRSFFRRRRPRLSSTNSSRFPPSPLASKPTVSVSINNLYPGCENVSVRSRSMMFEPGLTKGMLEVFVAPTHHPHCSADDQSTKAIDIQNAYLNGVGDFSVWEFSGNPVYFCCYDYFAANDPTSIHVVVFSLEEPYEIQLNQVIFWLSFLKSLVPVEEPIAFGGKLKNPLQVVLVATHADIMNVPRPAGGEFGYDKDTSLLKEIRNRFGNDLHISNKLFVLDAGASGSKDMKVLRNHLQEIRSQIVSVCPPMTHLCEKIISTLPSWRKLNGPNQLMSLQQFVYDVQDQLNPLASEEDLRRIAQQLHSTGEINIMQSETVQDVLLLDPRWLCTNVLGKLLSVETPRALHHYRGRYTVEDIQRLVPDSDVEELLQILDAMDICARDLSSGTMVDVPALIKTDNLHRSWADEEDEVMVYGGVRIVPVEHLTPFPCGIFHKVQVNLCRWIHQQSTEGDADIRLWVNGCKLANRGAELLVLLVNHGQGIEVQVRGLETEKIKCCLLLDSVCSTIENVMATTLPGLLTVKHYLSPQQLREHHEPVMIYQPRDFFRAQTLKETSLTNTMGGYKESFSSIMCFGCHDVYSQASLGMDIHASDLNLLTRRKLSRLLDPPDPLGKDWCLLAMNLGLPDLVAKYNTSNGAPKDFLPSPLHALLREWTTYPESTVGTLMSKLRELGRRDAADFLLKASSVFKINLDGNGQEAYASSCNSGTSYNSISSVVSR

Consider six molecules from ChEMBL document CHEMBL1961873, “Compounds: GSK PKIS; Assays: Nanosyn kinase panel” (2012).

As a reminder, the inhibition is the relative decrease from the control value, in per cent.

Molecules are shown by their SMILES.

5'-AMP-activated protein kinase catalytic subunit alpha-2 (Homo sapiens), sequence (P54646 whole entry, looked up): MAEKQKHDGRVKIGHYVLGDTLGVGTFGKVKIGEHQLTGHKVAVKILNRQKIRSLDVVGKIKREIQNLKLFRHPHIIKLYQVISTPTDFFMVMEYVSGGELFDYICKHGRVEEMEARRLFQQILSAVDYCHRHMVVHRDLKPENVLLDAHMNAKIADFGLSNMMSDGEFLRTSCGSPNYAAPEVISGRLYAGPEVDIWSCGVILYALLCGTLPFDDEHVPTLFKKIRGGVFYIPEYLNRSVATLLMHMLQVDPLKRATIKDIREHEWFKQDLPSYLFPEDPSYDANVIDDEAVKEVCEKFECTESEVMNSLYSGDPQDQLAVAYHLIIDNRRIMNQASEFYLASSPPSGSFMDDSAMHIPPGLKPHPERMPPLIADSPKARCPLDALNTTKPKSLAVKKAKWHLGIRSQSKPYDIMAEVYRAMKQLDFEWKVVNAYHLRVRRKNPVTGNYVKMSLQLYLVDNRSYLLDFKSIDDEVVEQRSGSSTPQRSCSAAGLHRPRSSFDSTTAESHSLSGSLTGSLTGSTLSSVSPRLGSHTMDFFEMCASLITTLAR
Calcium/calmodulin-dependent protein kinase type II subunit delta (Homo sapiens), sequence (Q13557 whole entry): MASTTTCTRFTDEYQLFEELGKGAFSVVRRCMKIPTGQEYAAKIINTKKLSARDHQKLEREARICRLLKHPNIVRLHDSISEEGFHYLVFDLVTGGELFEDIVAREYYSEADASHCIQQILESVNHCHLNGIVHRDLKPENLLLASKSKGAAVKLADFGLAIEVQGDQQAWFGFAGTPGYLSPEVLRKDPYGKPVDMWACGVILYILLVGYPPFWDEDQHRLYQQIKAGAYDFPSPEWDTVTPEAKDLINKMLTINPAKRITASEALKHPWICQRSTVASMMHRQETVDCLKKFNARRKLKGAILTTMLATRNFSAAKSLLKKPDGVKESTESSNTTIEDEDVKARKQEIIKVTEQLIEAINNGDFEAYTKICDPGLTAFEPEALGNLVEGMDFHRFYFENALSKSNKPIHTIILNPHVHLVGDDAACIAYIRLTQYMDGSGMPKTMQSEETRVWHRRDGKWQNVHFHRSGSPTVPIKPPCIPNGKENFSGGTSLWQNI

`O=C(NCC1CC1)c1ccc(-c2cccc(C(=O)NC3CC3)c2)cc1`: the inhibition came to 1.74% in assay [1]; 1.06% in [2]; 4.26% in [3]; 1.95% in [4]; 0.89% in [5]; 1.44% in assay [6]. Moreover, the inhibition in [7] is -1.6%; in assay [8] it was 0.99%; in [9], 2.29%; in [10] it was 2.2%; in [11], 2.74%; in [12] it was 2.24%. For the same molecule, the inhibition in assay [13] was 3.64%; in [14], 0.89%; in assay [15], 2%; in [16], -3.93%; in assay [17] it was 2.12%; in [18] it was 0.96%. Besides, the figures for the inhibition in [19] and in [20] were 0.33% and 2.26%, respectively.

In the case of `NC(=O)c1ccc(Oc2nccc(-c3c(-c4ccc(F)cc4)ncn3C3CCNCC3)n2)cc1`, the inhibition is 3.28% in assay [1]; 1.39% in assay [2]; 2.27% in assay [3]; 2.39% in assay [4]; -0.49% in [5]; 1.13% in assay [6]. The inhibition is 1.56% in [7]; 0.06% in [8]; 2.62% in [9]; 3.03% in assay [10]; 4.37% in assay [11]; 4.24% in [12]. For the same molecule, the inhibition is 6.79% in [13]; 0.24% in [14]; 2.66% in [15]; -2.66% in [16]; 1.07% in [17]; -1.09% in assay [18]. The inhibition in assay [19] was 0.46%; in assay [20], -2.59%.

As to `O=C(Nc1n[nH]c2nc(-c3ccco3)ccc12)C1CC1`, the inhibition was found to be 3.94% in [1]; 0.19% in assay [2]; 2.78% in assay [3]; 0.98% in assay [4]; 3.49% in assay [5]; 0.55% in assay [6]. Also, the inhibition came to 4.63% in assay [7]; 0.8% in assay [8]; 2.1% in assay [9]; 1.71% in assay [10]; 1.36% in assay [11]; 2.25% in assay [12]. In addition, the inhibition is 2.34% in [13]; 2.75% in [14]; 3.02% in assay [15]; 1.37% in assay [16]; 8.39% in [17]; 4.66% in [18]. The inhibition in assay [19] is 6.05%; in assay [20], 7.38%.

For `Fc1ccc(-c2nc3n(c2-c2ccncc2)CCS3)cc1`, the inhibition in assay [1] was 5.23%; in assay [2], 0.54%; in [3], 2.44%; in assay [4], 0.25%; in assay [5] it was 0.24%; in [6], 0.52%. Further, the inhibition in [7] was 0.5%; in assay [8] it was 0.49%; in assay [9], -0.26%; in assay [10] it was 3.63%; in assay [11] it was 3.82%; in [12], 4.18%. Besides, the inhibition in [13] was 4.28%; in assay [14], 0.62%; in assay [15], 0.23%; in assay [16] it was 0.32%; in assay [17], 3.69%; in assay [18], 2.74%. Moreover, the inhibition in assay [19] amounted to 3.47%; in assay [20], 2.36%.

`CCC(=O)Nc1ccc(C)c(-c2ccc(C(=O)NCC3CC3)cc2)c1`: the inhibition in [1] stood at 2.49%; in assay [2] it was 0.85%; in assay [3] it was 1.36%; in assay [4], 1.35%; in assay [5], 0.24%; in assay [6], 1.47%. In addition, the inhibition came to 2.78% in assay [7]; 0.77% in assay [8]; 1.64% in [9]; 1.27% in [10]; 1.21% in [11]; 2.68% in assay [12]. In addition, the inhibition was 4.75% in assay [13]; -0.67% in [14]; 2.05% in assay [15]; 0.06% in assay [16]; -0.8% in assay [17]; 3.52% in assay [18]. Further, the inhibition in [19] was 5.57%; in assay [20] it was -0.61%.

On to `COc1cc2ncn(-c3cc(OCc4ccccc4C(F)(F)F)c(C(C)=O)s3)c2cc1OC`, for which the inhibition in assay [1] is 2.21%; in assay [2], -0.05%; in assay [3], 3.5%; in assay [4], 2.73%; in [5] it was 4.41%; in assay [6], 3.99%. For the same molecule, the inhibition in [7] was 4.95%; in assay [8], -0.05%; in assay [9] it was -0.22%; in assay [10] it was 4.56%; in assay [11] it was 0.39%; in assay [12], 0.61%. The inhibition in assay [13] is 1.91%; in assay [14], -0.3%; in [15], -1.74%; in assay [16], 2.09%; in assay [17], 4.57%; in [18], 1.3%. In addition, the inhibition in assay [19] is 1.9%; in assay [20], 4.16%.
